16 compounds from PubChem BioAssay (EPA / NIEHS) can be followed below.

In general, AC50 refers to the concentration at which the activity in the assay is half-maximal.

“And” between values parts separate entries of the source, which are not always exact repeats. Equal entries are not always repeated. Some structures have more than one record in an assay (separate samples or runs), and their calls can disagree. The source made the active and inactive calls. Rule for the calls: active = hit-call score of the fitted dose curve at least 0.9, where 1 is the maximum; inactive = score below 0.9.

Read-out in experiment [1]: Thrombomodulin, THBD (gene 7056)
The experiment is described as follows: BSK_CASM3C_Thrombomodulin: BioMAP Diversity Plus: CASM3C Assay for Thrombomodulin Biomarker Activity (AID 2283051).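 Note: thrombomodulin protein level measured by ELISA 24 h after dosing.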 Particulars: primary human coronary artery smooth muscle cells; actives raise or lower the signal.

Read-out in experiment [2]: Tissue Factor, F3 (gene 2152)
The experiment is described as follows: BSK_CASM3C_TissueFactor: BioMAP Diversity Plus: CASM3C Assay for Tissue Factor Biomarker Activity (AID 2283052).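 Note: cell surface tissue factor protein level read by ELISA.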 The note with it: primary human coronary artery smooth muscle cells; actives raise or lower the signal.

Read-out in experiment [3]: Interferon-gamma inducible Protein 10 (IP10), CXCL10 (gene 3627)
The experiment is described as follows: BSK_hDFCGF_IP10: BioMAP Diversity Plus: hDFCGF Assay for Interferon-gamma inducible Protein 10 (IP10) Biomarker Activity (AID 2283053). The note with it: primary human foreskin fibroblasts; actives raise or lower the signal. Summed up: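 Primary foreskin fibroblasts, human; 24 h compound exposure; IP-10 by ELISA; bidirectional fit vs DMSO.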

Read-out in experiment [4]: Urokinase-type plasminogen activator receptor (uPAR), PLAUR (gene 5329)
Briefly: BSK_CASM3C_uPAR: BioMAP Diversity Plus: CASM3C Assay for Urokinase-type plasminogen activator receptor (uPAR) Biomarker Activity (AID 2283054).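 Note: cell-surface uPAR protein level quantified by ELISA.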 The note with it: primary human coronary artery smooth muscle cells; actives raise or lower the signal.

Read-out in experiment [5]: Vascular cell adhesion molecule 1 (VCAM1), VCAM1 (gene 7412)
Briefly: BSK_CASM3C_VCAM1: BioMAP Diversity Plus: CASM3C Assay for Vascular cell adhesion molecule 1 (VCAM1) Biomarker Activity (AID 2283055).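 Note: VCAM-1 protein level quantified by ELISA on the cells.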 The note with it: primary human coronary artery smooth muscle cells; actives raise or lower the signal.

Read-out in experiment [6]: Collagen III, COL3A1 (gene 1281)
The experiment is described as follows: BSK_hDFCGF_CollagenIII: BioMAP Diversity Plus: hDFCGF Assay for Collagen III Biomarker Activity (AID 2283056). Particulars: primary human foreskin fibroblasts; actives raise or lower the signal. In short, it runs like this:
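Human foreskin fibroblast primary cultures sampled 24 h after dosing; Collagen III quantified by ELISA. Signal fitted bidirectionally against DMSO baseline.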

Read-out in experiment [7]: Epidermal growth factor receptor (EGFR), EGFR (gene 1956)
The experiment is described as follows: BSK_hDFCGF_EGFR: BioMAP Diversity Plus: hDFCGF Assay for Epidermal growth factor receptor (EGFR) Biomarker Activity (AID 2283057). The note with it: primary human foreskin fibroblasts; actives raise or lower the signal. In short, it runs like this:
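hDFCGF system, primary human foreskin fibroblasts; compound 24 h; EGFR measured by ELISA; DMSO = negative control/baseline; bidirectional fitting.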

Read-out in experiment [8]: Interleukin-8 (IL8), CXCL8 (gene 3576)
Briefly: BSK_hDFCGF_IL8: BioMAP Diversity Plus: hDFCGF Assay for Interleukin-8 (IL8) Biomarker Activity (AID 2283058). The note with it: primary human foreskin fibroblasts; actives raise or lower the signal. Summed up:
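Primary human foreskin fibroblasts (hDFCGF system) dosed with chemical; IL-8 measured by ELISA 24 hours later. Bidirectional curve fitting relative to DMSO baseline; cytotoxicity tracked in parallel cultures by SRB total protein staining.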

Experiment [9] is described as follows: BSK_hDFCGF_Proliferation: Cell Proliferation Assessment in the BioMAP Diversity Plus: hDFCGF Assay (AID 2283059).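 Note: curves fitted for both rise and fall of signal versus DMSO baseline.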 Particulars: primary human foreskin fibroblasts. Summed up:
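This proliferation readout used SRB total-protein staining of human foreskin fibroblasts […], normalized to DMSO with bidirectional curve fitting.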

Read-out in experiment [10]: Macrophage colony-stimulating factor (MCSF), CSF1 (gene 1435)
Briefly: BSK_hDFCGF_MCSF: BioMAP Diversity Plus: hDFCGF Assay for Macrophage colony-stimulating factor (MCSF) Biomarker Activity (AID 2283060). Particulars: primary human foreskin fibroblasts; actives raise or lower the signal. Summed up: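 Human foreskin fibroblast primary cultures; M-CSF measured by ELISA 24 hours after chemical dosing. Bidirectional fitting relative to DMSO, with overt cytotoxicity tracked by parallel SRB total-protein staining (0.1% SRB, 10% TCA fixation, 560 nm).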

For `NS(=O)(=O)C(F)(F)C(F)(F)C(F)(F)C(F)(F)C(F)(F)C(F)(F)C(F)(F)C(F)(F)F`, the AC50 in experiment [1] is 26 µM (active) and 34.6 µM (active) and 37.3 µM (active); in experiment [3], 20 µM (active) and 9.33 µM (active) and 8.26 µM (active); in experiment [4] it was 46.6 µM (active) and 42.5 µM (active); in experiment [5] it was 11.4 µM (active) and 16.7 µM (active); in [6], 12.6 µM (active) and 10.8 µM (active) and 9.02 µM (active); in experiment [8], 37.5 µM (active) and 22.2 µM (active) and 34 µM (active). Moreover, the AC50 in experiment [9] was 12.2 µM (active) and 18.3 µM (active) and 19.5 µM (active); in [10], 14.8 µM (active) and 8.52 µM (active) and 8.29 µM (active). For the same compound, the outcome in experiment [2], in experiment [4], in [5] and in [7] was inactive.

On to `c1cc2ccc3cccc4ccc(c1)c2c34`, for which the result in experiment [1], in experiment [2], in [3], in experiment [4], in experiment [5] and in experiment [6] was inactive. The result in experiment [7], in experiment [8] and in experiment [10] was inactive. Moreover, the half-maximal activity concentration (AC50) in [9] was 15 µM (active).

Consider `CCCCCCCCCC[N+](C)(C)CCCCCCCCCC`, for which the result in experiment [1] was inactive. Besides, the AC50 in [2] is 1.69 µM (active); in [3], 2.44 µM (active); in [4], 3.56 µM (active); in experiment [5], 5.15 µM (active); in [6], 1.76 µM (active); in [7] it was 1.22 µM (active). For the same compound, the AC50 in experiment [8] was 3.01 µM (active); in [9], 0.154 µM (active); in [10] it was 2.04 µM (active).

In the case of `C1CC2OC2CC1C1CO1` (centres undefined), the result in experiment [1], in experiment [2], in experiment [3], in experiment [4], in experiment [5] and in [6] was inactive. Besides, the outcome in experiment [7], in experiment [8], in experiment [9] and in experiment [10] was inactive.

For the compound `CCCCCCOC(=O)c1ccccc1C(=O)OCCCCCC`, the AC50 is 17.5 µM (active) in experiment [1], 7.56 µM (active) in experiment [6] and 11.2 µM (active) in [9]. In addition, the outcome in [2], in [3], in [4], in experiment [5], in experiment [7] and in experiment [8] was inactive.

As to `ClC1=C(Cl)[C@]2(Cl)[C@@H]3[C@@H]4C[C@@H]([C@H]5O[C@@H]45)[C@@H]3[C@@]1(Cl)C2(Cl)Cl`, the result in experiment [1], in experiment [2], in [3], in experiment [4], in [5] and in experiment [6] was inactive. The result in [7], in experiment [8] and in experiment [10] was inactive. Moreover, in experiment [9], the half-maximal activity concentration (AC50) was 8.97 µM (active).

In the case of `C[C@]12CCC(=O)C=C1CC[C@@H]1[C@@H]2CC[C@@]2(C)[C@H]1CC[C@]2(C)O`, the outcome in experiment [1], in experiment [2], in experiment [3], in [4], in experiment [5] and in experiment [6] was inactive. Also, the result in experiment [7], in experiment [8], in experiment [9] and in [10] was inactive.

Take `ClC1=C(Cl)[C@]2(Cl)[C@@H]3[C@@H](Cl)[C@H]4O[C@H]4[C@@H]3C1(Cl)C2(Cl)Cl`: the outcome in experiment [1], in experiment [2], in experiment [3], in [4], in [5] and in experiment [6] was inactive. The result in experiment [7], in experiment [8] and in [10] was inactive. For the same compound, in experiment [9], the AC50 was 5.9 µM (active).

Regarding `O=S(=O)(O)C(F)(F)C(F)(F)C(F)(F)C(F)(F)F`, the outcome in [1], in [2], in experiment [3], in [4], in experiment [5] and in experiment [6] was inactive. The result in experiment [7], in experiment [8], in [9] and in experiment [10] was inactive.

For `CC1=C2C[C@H]3[C@@H](CC=C4C[C@@H](O)CC[C@@]43C)[C@@H]2CC[C@]12O[C@@H]1C[C@H](C)CN[C@H]1[C@H]2C`, the result in [1], in experiment [2], in experiment [3], in experiment [4], in experiment [5] and in experiment [6] was inactive. Besides, the outcome in experiment [7], in experiment [8], in experiment [9] and in experiment [10] was inactive.

For the compound `O=C(O)C(F)(F)C(F)(F)C(F)(F)C(F)(F)C(F)(F)C(F)(F)C(F)(F)C(F)(F)F`, the result in experiment [1], in [2], in experiment [3], in [4], in experiment [5] and in [6] was inactive. Besides, the result in [7], in [8] and in experiment [10] was inactive. For the same compound, the AC50 in experiment [2] is 7.84 µM (active); in [3], 32.4 µM (active) and 43.4 µM (active); in [6], 7.13 µM (active); in [9], 34.2 µM (active) and 20.8 µM (active) and 46.7 µM (active).

Regarding `Cc1cc2c3c(c1)C(c1ccccc1)=N[C@@H](NC(=O)c1ccncc1)C(=O)N3CC2`, the result in [1], in [2], in experiment [3], in experiment [4], in experiment [5] and in experiment [6] was inactive. For the same compound, the result in experiment [7], in experiment [8] and in [10] was inactive. The half-maximal activity concentration (AC50) in [9] was 11.5 µM (active).

On to `O=C(NC(=O)c1c(F)cccc1F)Nc1cc(Cl)c(OC(F)(F)C(F)F)c(Cl)c1`, for which the outcome in experiment [1], in [2], in experiment [3], in [4], in [5] and in experiment [6] was inactive. In addition, the outcome in [7], in experiment [8], in experiment [9] and in experiment [10] was inactive.

Take `CCC(C)(c1ccc(O)cc1)c1ccc(O)cc1`: the AC50 is 26.5 µM (active) in experiment [1], 30.1 µM (active) in [3], 20 µM (active) in [6] and 30.4 µM (active) in experiment [9]. Also, the outcome in experiment [2], in experiment [4], in experiment [5], in [7], in experiment [8] and in experiment [10] was inactive.

Consider `Clc1ccc(C(c2ccccc2Cl)C(Cl)(Cl)Cl)cc1` (centres undefined), for which the AC50 in experiment [1] is 19.6 µM (active); in experiment [3] it was 7.73 µM (active); in experiment [4], 25.6 µM (active); in [5], 11.7 µM (active); in [6], 6.51 µM (active); in experiment [8] it was 10.8 µM (active). The values for the half-maximal activity concentration (AC50) in [9] and in [10] were 6.94 µM (active) and 8.37 µM (active), respectively. Further, the outcome in experiment [2] and in experiment [7] was inactive.

In the case of `CN(C)CCO`, the outcome in [1], in experiment [2], in experiment [3], in [4], in experiment [5] and in experiment [6] was inactive. The outcome in experiment [7], in experiment [8], in experiment [9] and in experiment [10] was inactive.
